In PubChem BioAssay (NCI) one finds growth data, which are given here for 17 compounds.

This is part of a sample that, as a whole, favours compounds with a hit. Of some 83,000 tested, about 20% had one in any assay.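 The test compound was applied at a single concentration to cells in 96-well plates for 48 hours, and percent growth was recorded.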 Values without a mark were called inactive. Active and inactive are the calls of the source. The calls were made as follows: active = growth percent below 10; inactive = the rest.

Experiment in all cases: NCI-60 one-dose screen, 48 h (100 = growth as untreated, 0 = no growth, -100 = all killed)
One test relates to BT-549 breast. To be noted: 10 µM unless noted.
A further test has as its system MDA-MB-435 melanoma. To be noted: 10 µM unless noted.
The subject of another test is SW-620 colon. To be noted: 10 µM unless noted.
For another test, the system named is MCF7 breast. To be noted: 10 µM.
Another test has as its system HCT-116 colon. To be noted: 10 µM unless noted.
For a further test, the system named is HCC-2998 colon. To be noted: 10 µM unless noted.
A further test has as its system KM12 colon. To be noted: 10 µM unless noted.

On to `CCCCc1ccc(NS(=O)(=O)c2cc3c4c(c2)CCN4C(=O)CC3)cc1`, for which the growth was 0.335% (active) with BT-549 breast; 29.6% in the test on MDA-MB-435 melanoma; 25.3% in the test on SW-620 colon; 16.2% with MCF7 breast; 13.4% in the test on HCT-116 colon; 19% in the test on HCC-2998 colon. Besides, the growth in the test on KM12 colon was 21%.
Take `Nc1nc2c(ncn2[C@@H]2O[C@H](CS)[C@@H](O)[C@H]2O)c(=O)[nH]1`: the growth with BT-549 breast was 100%; in the test on MDA-MB-435 melanoma it was 99.8%; with SW-620 colon, 96%; in the test on MCF7 breast, 101%; in the test on HCT-116 colon, 102%; in the test with HCC-2998 colon, 104%. In the test with KM12 colon, the growth is 101%.
Take `CN1C(=O)N(C)C2(c3ccccc3)OC(=S)NC12c1ccccc1` (centres undefined): the growth was 94.1% with BT-549 breast; 103% with MDA-MB-435 melanoma; 111% in the test with SW-620 colon; 91.8% with MCF7 breast; 94.8% with HCT-116 colon; 106% in the test on HCC-2998 colon. The growth with KM12 colon is 91.9%.
For the compound `COc1ccc(CCN2C(=O)/C(=C/c3ccc(C4Oc5ccccc5C5CC(c6cccc(OC)c6)=NN54)cc3)SC2=S)cc1` (centres undefined), the growth in the test with BT-549 breast was 108%; in the test on MDA-MB-435 melanoma, 104%; with SW-620 colon it was 98.4%; in the test with MCF7 breast, 93%; in the test with HCT-116 colon, 102%; in the test on HCC-2998 colon it was 98.6%. Besides, in the test with KM12 colon, the growth was 105%.
Take `Brc1ccc(Oc2ccc(Nc3ncnc4onc(-c5ccccc5)c34)cc2)cc1`: the growth with BT-549 breast was 102%; with MDA-MB-435 melanoma it was 99.9%; in the test with SW-620 colon, 100%; in the test with MCF7 breast, 86.1%; in the test with HCT-116 colon, 97.5%; with HCC-2998 colon, 95.5%. Besides, the growth with KM12 colon is 99.6%.
With `NCCOc1ncccc1/C=C1\c2ccccc2-c2ccc([N+](=O)[O-])cc21`, the growth in the test with BT-549 breast was -17.2% (active); in the test on MDA-MB-435 melanoma, -70.5% (active); in the test on SW-620 colon it was -50.3% (active); with MCF7 breast, -42% (active); in the test on HCT-116 colon it was -74.6% (active); with HCC-2998 colon it was -82.2% (active). In the test with KM12 colon, the growth was -51.5% (active).
On to `COc1ccc(C2=NN(/C=C3\SC(=O)NC3=Nc3ccc(F)cc3)C(c3ccc(F)cc3)C2)cc1` (centres undefined), for which the growth with BT-549 breast is 98%; in the test on MDA-MB-435 melanoma, 106%; with SW-620 colon, 99.2%; in the test on MCF7 breast it was 94.5%; in the test with HCT-116 colon it was 105%; with HCC-2998 colon, 101%. The growth in the test with KM12 colon was 98.2%.
On to `COC(=O)/C(CCC=C(C)C)=C1\[C@@H](OC(C)=O)C[C@@]2(C)[C@H]1CC(=O)[C@H]1[C@@]3(C)CC[C@H](NCc4ccccc4)[C@@H](C)[C@@H]3CC[C@@]12C`, for which the growth with BT-549 breast was 89.7%; in the test on MDA-MB-435 melanoma, 91.2%; with SW-620 colon it was 81.5%; in the test on MCF7 breast it was 82.2%; in the test on HCT-116 colon, 73%; with HCC-2998 colon, 66.6%. In addition, the growth with KM12 colon was 101%.
As to `CCOC(=O)c1cc2c(n1Cc1ccccc1OC)-c1oncc1CCC2`, the growth with BT-549 breast is 54.9%; in the test with MDA-MB-435 melanoma it was -1.95% (active); with SW-620 colon it was 23.8%; with MCF7 breast, 14%; in the test with HCT-116 colon, 29.5%; in the test on HCC-2998 colon, 53.6%. The growth in the test on KM12 colon was 41.9%.
In the case of `S=C1CCCC(=S)N1`, the growth is 102% with BT-549 breast; 106% in the test with MDA-MB-435 melanoma; 105% in the test on SW-620 colon; 105% in the test on MCF7 breast; 102% in the test on HCT-116 colon; 111% in the test with HCC-2998 colon. Further, the growth in the test on KM12 colon is 105%.
For the compound `COc1ccc(C2Nc3ncnc(N)c3N=C3c4ccccc4C(=O)C32)cc1` (centres undefined), the growth in the test with BT-549 breast is 94.3%; in the test on MDA-MB-435 melanoma, 96.9%; in the test with SW-620 colon it was 103%; with MCF7 breast, 95.5%; in the test with HCT-116 colon, 95.7%; in the test on HCC-2998 colon, 104%. For the same compound, in the test with KM12 colon, the growth is 110%.
As for `Cc1ccc(S(=O)(=O)c2c(COC(=O)c3cccc(C)c3)c(-c3ccccc3)nn2C)cc1`, the growth was 57.1% in the test with BT-549 breast; -33.7% (active) with MDA-MB-435 melanoma; -37.2% (active) in the test on SW-620 colon; -49.2% (active) in the test with MCF7 breast; 0.235% (active) with HCT-116 colon; 60% with HCC-2998 colon. Besides, the growth with KM12 colon was 16.3%.
Take `COc1ccc(-c2nocc2-c2cccs2)cc1`: the growth was 105% in the test on BT-549 breast; 101% with MDA-MB-435 melanoma; 99.4% in the test with SW-620 colon; 97.3% in the test on MCF7 breast; 103% in the test with HCT-116 colon; 118% with HCC-2998 colon. Also, in the test with KM12 colon, the growth is 104%.
Take `Cc1nc2ccccc2c(/C=C/c2ccc(F)cc2)c1C(N)=O`: the growth in the test on BT-549 breast was 97.4%; in the test on MDA-MB-435 melanoma, 107%; in the test with SW-620 colon, 105%; in the test on MCF7 breast, 69.7%; with HCT-116 colon, 98.3%; in the test with HCC-2998 colon, 128%. Also, the growth in the test with KM12 colon was 101%.
Take `CN(C)c1ccc(N=Cc2ccc(N3CCOCC3)cc2)cc1`: the growth was 95.1% in the test with BT-549 breast; 74.1% with MDA-MB-435 melanoma; 44.2% with SW-620 colon; 39% with MCF7 breast; 67.6% with HCT-116 colon; 54.2% in the test on HCC-2998 colon. Besides, the growth with KM12 colon is 59.5%.
Consider `Nc1ncnc(N)c1NC(=O)c1ccc(OCc2ccccc2)cc1`, for which the growth with BT-549 breast was 107%; in the test on MDA-MB-435 melanoma, 109%; with SW-620 colon, 98.1%; in the test with MCF7 breast, 103%; in the test with HCT-116 colon it was 111%; with HCC-2998 colon, 115%. Also, the growth in the test on KM12 colon is 104%.
Regarding `CC1=C(C(=O)OCC2CCN(C(=O)OC(C)(C)C)CC2)[C@H](c2cccc(C#N)c2)C2=C(CC(C)(C)CC2=O)N1`, the growth in the test on BT-549 breast is 65%; in the test with MDA-MB-435 melanoma it was 50.3%; with SW-620 colon it was 37.2%; in the test with MCF7 breast, 40.8%; in the test on HCT-116 colon it was 26.9%; in the test with HCC-2998 colon, 70.8%. The growth in the test on KM12 colon is 42.4%.
